# Calls of active or inactive are those of the source.
# Tests used:
# [1] = test system: Plasmodium falciparum Sir2 (PF13_0152, Sir2A); assay: Plasmodium falciparum Sir2A binding compounds – biochemical, small-molecule microarray, 635 nm fluorescence, primary screen (AID 1098); details: fluorescence 635 nm, higher = more signal;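 also: score merges spot fluorescence intensity with its signal-to-noise ratio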
# [2] = probe aDKK1 binding to arrayed compounds – biochemical, biotinylated probe, 635/667 nm fluorescence, primary screen (AID 1099); details: small-molecule microarray, higher = more signal;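 also: score merges 667nm spot fluorescence with signal to noise across triplicate slides; reference of the scale not given here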
# [3] = probe aCHRDL2 binding to arrayed compounds – biochemical, biotinylated probe, 635/667 nm fluorescence, primary screen (AID 1100); details: small-molecule microarray, higher = more signal
# [4] = change in splice reporter luminescence, either direction, cell-based, HEK293, spliceosome inhibition project, primary screen (AID 1101); details: HEK293 splicing luciferase reporter, 24 h, higher = more signal, called active from +8 up or from −8 down;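 also: HEK293 cells carrying a splicing-competent luciferase reporter gene; test concentration not given here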
# [5] = biological target: Fibroblast growth factor 10 (Homo sapiens) (UniProt O15520); assay: compounds binding fibroblast growth factor 10 – biochemical, small-molecule microarray, 635 nm fluorescence, primary screen (AID 1102); details: FGF10 binding, fluorescence 635 nm, higher = more signal
# [6] = test system: glycogen synthase kinase-3 (GSK3A per assay name; protocol says GSK3B); assay: compounds binding glycogen synthase kinase-3 – biochemical, small-molecule microarray, 635 nm fluorescence, GSK3A, primary screen (AID 1103); details: fluorescence 635 nm, higher = more signal; also: the record names both GSK3A and GSK3B
# [7] = biological target: Epidermal growth factor receptor (Homo sapiens) (UniProt P00533); assay: compounds binding epidermal growth factor receptor – biochemical, small-molecule microarray, 635 nm fluorescence, primary screen (AID 1104); details: EGFR binding, higher = more signal;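 also: score merges 667 nm emission intensity with spot signal to noise over triplicate slides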
# [8] = biological target: Follistatin-related protein 3 (Homo sapiens) (UniProt O95633); assay: compounds binding follistatin-related protein 3 – biochemical, small-molecule microarray, 635 nm fluorescence, primary screen (AID 1105); details: FSTL3 binding, higher = more signal;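 also: score merges emission near 667 nm and signal to noise per printed spot across three slides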
# [9] = biological target: Dickkopf-related protein 1 (Homo sapiens) (UniProt O94907); assay: small molecules binding DKK1 protein – biochemical, small-molecule microarray, 635 nm fluorescence scan, primary screen (AID 1106); details: higher = more signal;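 also: score merges emission near 667 nm with signal to noise over three replicate slides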
# [10] = test system: Inhibin beta A chain (activin A); assay: small molecules binding activin A – biochemical, small-molecule microarray, 635 nm fluorescence scan, primary screen (AID 1107); details: INHBA, higher = more signal;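 also: mouse activin A protein probed at 4.33 µg/mL on printed slides; score merges bound-protein fluorescence near 667 nm with spot signal-to-noise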
# Sequence of Epidermal growth factor receptor (Homo sapiens) (P00533 whole entry, looked up): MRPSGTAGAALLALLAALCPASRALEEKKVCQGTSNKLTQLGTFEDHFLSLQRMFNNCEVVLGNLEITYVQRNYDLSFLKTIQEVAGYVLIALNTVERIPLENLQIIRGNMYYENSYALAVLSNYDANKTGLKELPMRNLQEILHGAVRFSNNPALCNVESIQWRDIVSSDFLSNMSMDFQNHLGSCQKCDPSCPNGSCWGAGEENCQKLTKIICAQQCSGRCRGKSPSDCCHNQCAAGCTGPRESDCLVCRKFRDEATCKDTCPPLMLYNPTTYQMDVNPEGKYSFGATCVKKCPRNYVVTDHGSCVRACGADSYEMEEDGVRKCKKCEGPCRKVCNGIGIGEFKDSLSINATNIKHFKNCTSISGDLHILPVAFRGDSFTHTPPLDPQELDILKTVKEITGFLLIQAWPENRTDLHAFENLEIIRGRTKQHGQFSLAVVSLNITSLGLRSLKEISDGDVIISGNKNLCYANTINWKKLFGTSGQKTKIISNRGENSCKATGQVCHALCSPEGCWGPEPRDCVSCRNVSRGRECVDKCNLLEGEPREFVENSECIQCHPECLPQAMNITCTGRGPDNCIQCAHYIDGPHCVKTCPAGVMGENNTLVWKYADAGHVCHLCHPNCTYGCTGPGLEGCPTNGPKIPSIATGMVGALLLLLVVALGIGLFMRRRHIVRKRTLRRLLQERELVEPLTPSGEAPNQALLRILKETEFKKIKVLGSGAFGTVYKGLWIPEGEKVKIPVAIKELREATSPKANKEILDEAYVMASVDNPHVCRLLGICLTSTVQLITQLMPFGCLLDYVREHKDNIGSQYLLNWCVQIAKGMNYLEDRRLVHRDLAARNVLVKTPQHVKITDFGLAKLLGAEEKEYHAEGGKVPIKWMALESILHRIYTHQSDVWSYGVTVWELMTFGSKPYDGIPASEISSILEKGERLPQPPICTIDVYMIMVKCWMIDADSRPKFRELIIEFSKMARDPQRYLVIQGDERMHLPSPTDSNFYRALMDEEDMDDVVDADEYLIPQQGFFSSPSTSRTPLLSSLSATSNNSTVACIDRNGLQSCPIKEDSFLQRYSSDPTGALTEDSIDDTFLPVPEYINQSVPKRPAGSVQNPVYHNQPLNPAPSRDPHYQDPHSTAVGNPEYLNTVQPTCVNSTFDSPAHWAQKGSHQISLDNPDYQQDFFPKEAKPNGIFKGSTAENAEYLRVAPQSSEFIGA
# Sequence of Dickkopf-related protein 1 (Homo sapiens) (O94907 whole entry, looked up): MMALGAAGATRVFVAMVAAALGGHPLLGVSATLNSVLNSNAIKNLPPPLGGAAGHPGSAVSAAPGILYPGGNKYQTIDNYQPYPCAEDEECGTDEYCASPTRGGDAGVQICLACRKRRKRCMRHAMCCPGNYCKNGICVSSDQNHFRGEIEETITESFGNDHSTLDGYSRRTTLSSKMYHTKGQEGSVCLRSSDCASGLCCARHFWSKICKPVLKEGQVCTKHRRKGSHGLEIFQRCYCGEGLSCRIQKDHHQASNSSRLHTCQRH
# Sequence of Follistatin-related protein 3 (Homo sapiens) (O95633 whole entry, looked up): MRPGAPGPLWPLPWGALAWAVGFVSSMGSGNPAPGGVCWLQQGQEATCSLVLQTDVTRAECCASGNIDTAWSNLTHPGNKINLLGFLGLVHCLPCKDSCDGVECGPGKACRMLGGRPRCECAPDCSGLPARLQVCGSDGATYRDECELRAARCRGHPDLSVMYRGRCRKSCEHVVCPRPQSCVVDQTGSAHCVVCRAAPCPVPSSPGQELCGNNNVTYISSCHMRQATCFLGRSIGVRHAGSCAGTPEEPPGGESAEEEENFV
# Sequence of Fibroblast growth factor 10 (Homo sapiens) (O15520 whole entry, looked up): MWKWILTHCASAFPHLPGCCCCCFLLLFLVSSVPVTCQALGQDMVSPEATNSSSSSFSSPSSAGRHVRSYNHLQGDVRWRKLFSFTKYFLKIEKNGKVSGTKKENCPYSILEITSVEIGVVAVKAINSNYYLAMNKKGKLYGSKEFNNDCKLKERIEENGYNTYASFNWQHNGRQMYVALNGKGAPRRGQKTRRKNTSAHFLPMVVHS
Structure (SMILES),composite z-score [1],composite z-score [2],composite z-score [3],z-score [4],composite z-score [5],composite z-score [6],composite z-score [7],composite z-score [8],composite z-score [9],composite z-score [10]
C=C(COC)C(=O)CC[C@@H](OC(=O)c1ccccc1-c1ccccc1C(=O)O)c1ccccc1OCCO,0.664,-0.0934,0.0182,-0.14 (inactive),1.65,0.293,-0.0099,0.474,0.902,1.34
Cc1c(NC(=O)/C(C#N)=C/C=C/c2ccc([N+](=O)[O-])cc2)c(=O)n(-c2ccccc2)n1C,1.18,1.24,0.761,0.652 (inactive),1.19,1.15,0.404,1.21,0.534,0.256
COCCOC(=O)N1C(=O)[C@@]2(c3cc(C#CC4=CCCCC4)ccc31)[C@H](c1ccc(O)cc1)N1[C@H](c3ccccc3)[C@H](c3ccccc3)OC(=O)[C@H]1[C@@H]2C(=O)N1CCc2cc(OC)c(OC)cc2C1,0.835,0.15,0.338,0.864 (inactive),0.415,0.202,0.0275,0.227,0.0375,0.545
COC(=O)Cn1c(C(=O)N(C)C)cc2c1C[C@H]1CN(C(=O)c3ccccc3)[C@@](Cc3ccccc3)(C(=O)OC)[C@@H]21,0.272,0.605,0.686,-0.332 (inactive),-0.482,-1.25,0.183,-0.326,-0.578,0.865
COC(=O)[C@H]1N=C(c2ccc(OCCCO)cc2)O[C@H]1c1ccccc1N=[N+]=[N-],1.08,0.927,1.34,-0.977 (inactive),-0.0781,0.205,-0.454,-0.359,-0.529,1.21
CCCCCCCCCCC(O)C1C=CC2C(=O)N(C)C(=O)C2N1Nc1ccccc1 (stereo not given),-1.02,-0.0132,0.937,0.953 (inactive),-1.09,-1.09,-1.33,-1.54,-1.22,1.17
CCCCC(=C=CC[C@H](O)c1cccc(OCCO)c1)C[C@H](O)c1cc(Cl)cc(Cl)c1O,1.28,-0.152,-0.214,-0.109 (inactive),1.27,0.25,-0.443,0.544,0.0244,0.295
CCOC(=O)C=C1C[C@@H](c2cccc([N+](=O)[O-])c2)O[C@@H](c2cccc([N+](=O)[O-])c2)O1,0.765,1.15,0.895,0.435 (inactive),0.567,1.27,0.46,0.747,0.514,0.594
CN1C(=O)C2C=CC(C(O)COCc3ccccc3)N(Nc3ccc([N+](=O)[O-])cc3[N+](=O)[O-])C2C1=O (stereo not given),0.111,0.753,0.888,0.806 (inactive),-0.0198,-0.443,-1.04,-0.381,-0.82,1.13
O=C(CS)NCCCCCCNC(=O)[C@H]1C[C@H]2C(=O)NCC(=O)N2[C@H]1c1cccc(OCCO)c1,1.09,-0.0292,-0.027,-2.02 (inactive),0.901,-0.21,0.696,0.604,0.602,0.665
COC(=O)c1ccc(OC)c(/C=C\CC(OC(=O)c2ccncc2)c2ccccc2)c1 (stereo not given),-0.475,-0.367,-0.43,-2.07 (inactive),0.377,0.058,1.09,0.891,0.631,1.61
